In PubChem BioAssay (NCATS):
Records with an inconclusive call do not appear. Calls of active or inactive are those of the source. Unless noted, the call rests on the fitted dose curve; in most records, active means well fitted cell-killing curve with a large enough effect; inconclusive means small, poorly fitted or top-dose-only effect, or effect the other way; inactive means no such curve, though single readings can be large or run the other way.

Legend:
[1] = Quantitative High-Throughput drug screen in 47 multiple myeloma cell lines against the NCATS MIPE library collection: PCM6_Riken cell viability assay (AID 1919870); further: nearly all actives have a fitted effect of over 30% in size; further: potency means the concentration at half of the fitted maximal effect
Procedure, shortened: (§1)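 500 cells/well; MIPE 4.0 drugs pin-transferred; 48 h, 37C, 5% CO2. CellTiter-Glo, 5 min RT, luminescence. Controls: DMSO 100%, media 0%.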

[2] = Quantitative High-Throughput drug screen in 47 multiple myeloma cell lines against the NCATS MIPE library collection: RPMI8226_ATCC cell viability assay (AID 1919871); further: nearly all actives have a fitted effect of over 30% in size; further: potency means the concentration at half of the fitted maximal effect
Procedure, shortened: as §1

[3] = Quantitative High-Throughput drug screen in 47 multiple myeloma cell lines against the NCATS MIPE library collection: KMS28BM_JCRB cell viability assay (AID 1919874); further: nearly all actives have a fitted effect of over 35% in size; further: potency means the concentration at half of the fitted maximal effect
Procedure, shortened: as §1

[4] = qHTS drug screen for cell cycle checkpoint inhibitors in PARPi-resistant BRCA-mutant ovarian cancer cell lines. (AID 1963452; calls by dose curve); settings: PEO1/OlaR viability, CellTiter-Glo luminescence, 96 h, stronger effect = lower value
Procedure, shortened: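 PEO1, PEO4 and PEO1/OlaR ovarian cancer cells, 600 per well, exposed 96 h at 37C to a dilution series. Viability read by CellTiter-Glo luminescence, normalized to DMSO and empty wells; activity summarized as Z-AUC.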

[5] = Quantitative High-Throughput drug screen in 47 multiple myeloma cell lines against the NCATS MIPE library collection: KMS11_JCRBsus cell viability assay (AID 1919873); further: nearly all actives have a fitted effect of over 50% in size; further: potency means the concentration at half of the fitted maximal effect
Procedure, shortened: as §1

[6] = qHTS for identification of novel therapeutic agents for treatment of microphthalmiaassociated transcription factor (MiT) renal cell carcinoma (RCC) (AID 1963991; calls by dose curve; further: potency means the concentration at half of the fitted maximal effect); settings: CellTiter-Glo, 48 h; for z-score: stronger effect = lower value
Procedure, shortened: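 Viability of three TFE3-fusion renal carcinoma lines measured by CellTiter-Glo after 48 h treatment with each of 1912 compounds at 11 concentrations. Responses scaled between DMSO (100%) and empty wells (0%) before curve fitting.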

[7] = Quantitative High-Throughput drug screen in 47 multiple myeloma cell lines against the NCATS MIPE library collection: OPM2_DSMZ cell viability assay (AID 1919872); further: nearly all actives have a fitted effect of over 30% in size; further: potency means the concentration at half of the fitted maximal effect
Procedure, shortened: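 CellTiter-Glo luminescence (ATP) after 48 h compound exposure, 37C/5% CO2; 500 cells/well; MIPE 4.0 approved/investigational drugs pinned in; DMSO = 100%, media only = 0% viability.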

[8] = measured here: PEO1 parental Z-AUC
[9] = TFE3-RCC UOK109 viability, measured here: UOK109 Z-AUC
[10] = TFE3-RCC viability, measured here: UOK124 Z-AUC
[11] = TFE3-RCC viability, measured here: UOK145 Z-AUC

C[C@@]1(c2cc(-c3cncnc3)c(F)cc2F)CCSC(N)=N1
Potency [1]: 2.96 µM (active)
Potency [2]: inactive
Potency [3]: 13.2 µM (active)
Z-AUC [4]: 0.854 (inactive)
Z-AUC [4, 8]: 0.822
Z-AUC ([4]; measured here: PEO4 Z-AUC): 0.652

CSc1cccc(Nc2ncc3cc(-c4c(Cl)cccc4Cl)c(=O)n(C)c3n2)c1
Potency [1]: 0.187 µM (active)
Potency [2]: 2.35 µM (active)
Potency [5]: 0.187 µM (active)
Z-AUC [4]: 0.438 (inactive)
Z-AUC [4, 8]: 0.39
Z-AUC ([4]; measured here: PEO4 Z-AUC): 0.318

COc1cc2ncnc(Nc3cc(Br)c(O)c(Br)c3)c2cc1OC
Potency [1]: 0.0332 µM (active)
Potency [2]: 8.33 µM (active)
Potency [3]: inactive
Z-AUC [4]: -1.45 (inactive)
Z-AUC [4, 8]: -0.545
Z-AUC ([4]; measured here: PEO4 Z-AUC): -1.13

Cc1ccc(NC(=O)c2ccc(CN3CCN(C)CC3)cc2)cc1Nc1nc(-c2cccnc2)cs1
Potency [1]: 4.18 µM (active)
Potency [2]: 18.7 µM (active)
Potency [5]: 10.5 µM (active)
Potency [3]: 20.9 µM (active)
Z-AUC [4]: -0.78 (inactive)
Z-AUC [4, 8]: -0.735
Z-AUC ([4]; measured here: PEO4 Z-AUC): -0.741

O=C1NC(=O)C(c2cnc3ccccn23)=C1c1cn2c3c(cccc13)CN(C(=O)N1CCOCC1)CC2
Potency [1]: 7.43 µM (active)
Potency [2]: 18.7 µM (active)
Potency [5]: 0.0935 µM (active)
Potency [3]: inactive
Z-AUC [4]: -1.3 (inactive)
Z-AUC [4, 8]: -1.91
Z-AUC ([4]; measured here: PEO4 Z-AUC): -0.9
Potency ([6]; TFE3-RCC UOK109 viability, active = Z-AUC below -0.8 in all three lines): 4.18 µM (active)
z-score [6, 9]: -1.6
z-score [6, 10]: -1.78
z-score [6, 11]: -1.46

COc1cc(C=CC(=O)O)ccc1O
Potency [1]: inactive
Potency [2]: inactive
Potency [5]: inactive
Potency [3]: inactive
z-score [6, 9]: -0.0784
z-score [6, 10]: 0.112
z-score [6, 11]: 0.103

COC(=O)[C@H](c1ccccc1Cl)N1CCc2sccc2C1
Potency [1]: inactive
Potency [2]: inactive
Potency [5]: inactive
Potency [3]: inactive
Z-AUC [4]: 1.43 (inactive)
Z-AUC [4, 8]: 1.15
Z-AUC ([4]; measured here: PEO4 Z-AUC): 0.952

C[C@@H](O[C@H]1OCCN(Cc2n[nH]c(=O)[nH]2)[C@@H]1c1ccc(F)cc1)c1cc(C(F)(F)F)cc(C(F)(F)F)c1
Potency [1]: 20.9 µM (active)
Potency [2]: 23.5 µM (active)
Z-AUC [4]: -0.0654 (inactive)
Z-AUC [4, 8]: -0.373
Z-AUC ([4]; measured here: PEO4 Z-AUC): -0.245

O=C(O)c1ccc(O)c2ncc(N3CCOCC3)cc12
Potency [1]: inactive
Potency [7]: inactive
Z-AUC [4]: -0.152 (inactive)
Z-AUC [4, 8]: -0.649
Z-AUC ([4]; measured here: PEO4 Z-AUC): -0.698

N#CC(c1ccnc(NCCc2cccnc2)n1)c1nc2ccccc2s1 (stereo not drawn)
Potency [1]: 5.9 µM (active)
Potency [7]: 26.4 µM (active)
Potency [5]: 11.8 µM (active)
Potency [3]: 26.4 µM (active)
Z-AUC [4]: 1.07 (inactive)
Z-AUC [4, 8]: 0.451
Z-AUC ([4]; measured here: PEO4 Z-AUC): 0.404

C=CCc1cccc(C=NNC(=O)CN2CCN(Cc3ccccc3)CC2)c1O
Potency [1]: 26.4 µM (active)
Potency [7]: 16.6 µM (active)
Potency [5]: 8.33 µM (active)
Potency [3]: 7.43 µM (active)

NS(=O)(=O)c1ccc(Nc2nc(OCC3CCCCC3)c3[nH]cnc3n2)cc1
Potency [1]: 10.5 µM (active)
Potency [2]: inactive
Z-AUC [4]: -1.43 (inactive)
Z-AUC [4, 8]: -0.91
Z-AUC ([4]; measured here: PEO4 Z-AUC): -1.12

COc1cc2nccc(Oc3ccc(NC(=O)Nc4ccc(F)cc4F)c(F)c3)c2cc1OC
Potency [1]: inactive
Potency [7]: 4.69 µM (active)
Potency [5]: 2.09 µM (active)
Potency [3]: 1.05 µM (active)
Z-AUC [4]: 0.868 (inactive)
Z-AUC [4, 8]: 0.566
Z-AUC ([4]; measured here: PEO4 Z-AUC): 0.26

CC(C)C[C@@H](C(=O)N[C@H](C(=O)OC1CCCC1)c1ccccc1)[C@H](O)C(=O)NO
Potency [1]: 18.7 µM (active)
Potency [5]: 18.7 µM (active)
Potency [3]: 20.9 µM (active)
Z-AUC [4]: -0.457 (inactive)
Z-AUC [4, 8]: -0.511
Z-AUC ([4]; measured here: PEO4 Z-AUC): -0.774

Clc1ccc(C2(c3ccc(-c4cn[nH]c4)cc3)CCNCC2)cc1
Potency [1]: 6.62 µM (active)
Potency [7]: 26.4 µM (active)
Potency [3]: 16.6 µM (active)
Z-AUC [4]: 0.223 (inactive)
Z-AUC [4, 8]: 0.18
Z-AUC ([4]; measured here: PEO4 Z-AUC): 0.0319

CC=C(C(=CC)c1ccc(O)cc1)c1ccc(O)cc1
Potency [1]: 20.9 µM (active)
Potency [7]: 18.7 µM (active)

CCCCC(C=O)NC(=O)C(CC(C)C)NC(=O)OCc1ccccc1 (stereo not drawn)
Potency [1]: inactive
Potency [7]: 14.8 µM (active)
Potency [3]: 23.5 µM (active)

CN1CCc2c(n(Cc3ccc(C(=O)NO)cc3)c3ccccc23)C1
Potency [1]: 20.9 µM (active)
Potency [5]: 18.7 µM (active)
Potency [3]: 18.7 µM (active)
Z-AUC [4]: 0.742 (inactive)
Z-AUC [4, 8]: 0.892
Z-AUC ([4]; measured here: PEO4 Z-AUC): 0.628

CCCCCCCCCCCCCC(=O)N[C@H](CO)[C@H](O)c1ccc([N+](=O)[O-])cc1
Potency [1]: 20.9 µM (active)
Potency [7]: inactive
Potency [5]: 23.5 µM (active)
Z-AUC [4]: 1.33 (inactive)
Z-AUC [4, 8]: 1.09
Z-AUC ([4]; measured here: PEO4 Z-AUC): 1.02

CCCCC(F)(F)[C@@]1(O)CC[C@H]2[C@H](CC(=O)[C@@H]2CCCCCCC(=O)O)O1
Potency [1]: inactive
Potency [7]: inactive
Potency [5]: inactive
Potency [3]: inactive
Z-AUC [4]: -0.514 (inactive)
Z-AUC [4, 8]: 0.401
Z-AUC ([4]; measured here: PEO4 Z-AUC): 0.738
z-score [6, 9]: 0.852
z-score [6, 10]: 0.425
z-score [6, 11]: 0.602

C[C@@H]1CCO[C@H]2Cn3cc(C(=O)NCc4ccc(F)cc4F)c(=O)c(O)c3C(=O)N12
Potency [1]: 23.5 µM (active)
Potency [7]: inactive
Potency [5]: 18.7 µM (active)
Potency [3]: 16.6 µM (active)

O=C(c1ccc(C=Cc2n[nH]c3ccccc23)cc1)N1CCNCC1
Potency [1]: 16.6 µM (active)
Potency [7]: 10.5 µM (active)
